Assay outcomes as filed in PubChem.
Rows were chosen to be rich in hits. Some 4.8% of all compounds tested hit in one or more screens of this group.
DAX1 inh-1: inhibitors of DAX1 repression of SF-1 activated StAR promoter; HEK293T StAR-luciferase reporter, SF-1/DAX-1 repression relief; inhibition, % at 6.8 µM; actives 1.1% (n = 370,000); AID 652010;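 active means inhibition above the mean over all tested compounds plus 3 SD, cut at about 3.6% in these data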;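 further: 0% = DAX-1 cells with DMSO and 100% = cells lacking DAX-1 with DMSO; higher inhibition means more luminescence from relief of DAX-1 repression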
DAX1 inh-2: NR0B1 (DAX1) inhibition; P51843; HEK293 Gal4-DAX1 luciferase reporter, luminescence; inhibition, % at 6.75 µM; actives 0.99% (n = 340,000); AID 504766;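 active means inhibition above the mean over all tested compounds plus 3 SD, cut at about 4.2% in these data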;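 further: 0% = DAX1-transfected cells with DMSO and 100% = empty-vector control cells with DMSO; inhibition shows as a rise in luminescence from relieved DAX1 repression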
Target sequence (P51843 207-470 limits assumed): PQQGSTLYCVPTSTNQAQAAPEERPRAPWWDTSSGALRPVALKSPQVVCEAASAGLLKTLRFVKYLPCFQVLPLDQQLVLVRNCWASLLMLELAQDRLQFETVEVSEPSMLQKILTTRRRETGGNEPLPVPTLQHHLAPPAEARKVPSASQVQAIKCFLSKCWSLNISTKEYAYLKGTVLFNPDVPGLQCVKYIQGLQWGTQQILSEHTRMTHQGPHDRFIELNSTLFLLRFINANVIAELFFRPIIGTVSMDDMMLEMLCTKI
hgDAF-12 ag: hgDAF-12 agonism, primary luciferase screen; HEK293 GAL4-hgDAF12 UAS-luciferase reporter, agonist luminescence; normalized to butyrate control; activation, % at 6.8 µM; AID 687014; actives 1.8% (n = 370,000);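 active means activation above a cutoff set at the mean of all screened compounds plus 3 SD, cut at about 10% in these data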;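 further: 0% = DMSO wells and 100% = sodium butyrate wells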
SMARCA2 activ: SMARCA2 function activation, primary screen; AID 652017; MG213 cells, MMTV-luciferase reporter, dexamethasone, overnight; activation, % at 9.1 µM; actives 1% (n = 370,000); in the data active means activation above about 7.8%;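 further: 0% = vehicle wells and 100% = reference activator wells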
ssDAF-12 act: S. stercoralis DAF-12 activation, primary screen | activation, % at 6.8 µM | AID 652126 | actives 1% (n = 370,000) | HEK293 ssDAF-12/GRIP1 lit1-tk-luc reporter, luminescence; % of 3 µM dafachronic acid response;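 active means activation above the mean over all tested compounds plus 3 SD, cut at about 0.9% in these data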;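 further: 0% = DMSO-only wells and 100% = 3 µM delta7-dafachronic acid wells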
hcDAF12 agonist: activators of H. contortus DAF-12 nuclear receptor. HEK293 hcDAF-12 lit1-tk-luc reporter, luminescence; 0% DMSO, 100% Δ7-dafachronic acid. activation, % at 6.8 µM. actives 1.4% (n = 370,000). AID 652067;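 active means activation above the mean of all tested compounds plus 3 SD, cut at about 5.5% in these data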;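 further: 100% = response to 3 µM Δ7-dafachronic acid high control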
DAX1 conf: NR0B1 (human) inhibition, confirmation; inhibition, % at 6.8 µM; HEK293T StAR-promoter luciferase reporter, SF-1/DAX-1 repression; AID 652134; actives 87% (n = 2,400); shares compounds with DAX1 inh-1;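 active means inhibition above the average of every tested compound plus 3 SD, cut at about 3.8% in these data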;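 further: 0% = DAX-1 cells with DMSO and 100% = no DAX-1 control cells with DMSO; active compounds raise luminescence by relieving repression of the StAR reporter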
Target sequence (P51843 whole entry, looked up): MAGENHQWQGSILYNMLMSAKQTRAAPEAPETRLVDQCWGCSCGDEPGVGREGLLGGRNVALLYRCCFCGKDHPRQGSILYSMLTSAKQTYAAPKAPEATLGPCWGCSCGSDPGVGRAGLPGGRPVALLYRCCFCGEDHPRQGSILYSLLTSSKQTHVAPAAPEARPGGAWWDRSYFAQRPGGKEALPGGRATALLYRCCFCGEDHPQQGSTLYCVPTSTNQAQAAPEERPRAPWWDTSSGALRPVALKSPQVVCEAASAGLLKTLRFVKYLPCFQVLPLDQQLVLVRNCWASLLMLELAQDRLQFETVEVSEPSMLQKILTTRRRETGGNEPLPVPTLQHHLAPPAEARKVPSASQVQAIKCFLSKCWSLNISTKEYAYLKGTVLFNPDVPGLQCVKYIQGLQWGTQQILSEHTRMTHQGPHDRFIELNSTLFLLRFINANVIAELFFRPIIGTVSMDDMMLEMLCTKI
SF1 mutant ctr: counter-screen for DAX1 inhibitors: nonselective inhibitors with SF-1 AF2 mutant. shares compounds with DAX1 inh-1. HEK293 StAR-luciferase, luminescence. inhibition, % at 6.8 µM. actives 78% (n = 2,400);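 active means inhibition above the mean of all tested compounds plus 3 SD, cut at about 3% in these data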;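 further: 0% = DAX-1 transfected cells with DMSO and 100% = cells without DAX-1 with DMSO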
SMARCA2 act conf: SMARCA2 activation, confirmation screen | shares compounds with SMARCA2 activ | MG213 cells, MMTV-luciferase with dexamethasone, luminescence, overnight; MG213 cells expressing E1A, Rb sequestered; DMSO wells 0%, reference activator 100% | activation, % at 9.1 µM | actives 30% (n = 3,500);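 active means activation above its plate's cutoff, the mean activation of tested wells plus 3 SD, cut at about 7.9% in these data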
GAL4-VP16 Luc: activates GAL4-VP16 luciferase, flagging SMARCA2 activator hits; HEK293 GAL4-VP16 pG5luc reporter, luciferase luminescence; scaled: DMSO wells 0%, SAHA wells 100%; activation, % at 9.1 µM; shares compounds with SMARCA2 activ; AID 686939; actives 41% (n = 3,500);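 active means activation above the solvent-only control well mean plus 3 SD, averaged across control plates, cut at about 5.2% in these data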
LXR ag: LXR-beta agonism as hcDAF-12 counter-screen; 3,400 tested, under 10 active; activation, % at 6.8 µM; shares compounds with hcDAF12 agonist; HEK293 Gal4-LXR tk-luc reporter, luminescence, 24 h; normalized: DMSO 0%, positive control 100%;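 active means mean percent activation of the reporter above a cutoff set as the average over tested compounds plus their standard deviation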
hcDAF12 conf: hcDAF-12 agonism, confirmation assay. shares compounds with hcDAF12 agonist. HEK293 hcDAF-12 lit1-tk-luc reporter, luminescence; % of Δ7-dafachronic acid response. activation, % at 6.8 µM. actives 61% (n = 3,400). AID 743032;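 active means mean activation across triplicate tests above the threshold derived from the earlier primary screen, cut at about 5.5% in these data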;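 further: 0% = DMSO only wells and 100% = 3 µM Δ7-dafachronic acid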
The depositor's hits bear a star; x = not tested or not shown.

SMILES | DAX1 inh-1 | DAX1 inh-2 | hgDAF-12 ag | SMARCA2 activ | ssDAF-12 act | hcDAF12 agonist | DAX1 conf | SF1 mutant ctr | LXR ag | hcDAF12 conf | others
O=C(/C=C\Nc1cccc(F)c1)c1ccc2c(c1)OCO2 | 4.7* | -3 | 12* | 2 | 0 | 9.0* | 6.8* | -1 | 1 | 7.2*
NC(=O)c1ccsc1NC(=O)c1ccc2c(c1)CCCC2 | 6.8* | 0 | 19* | 5 | 2.5* | 14* | 12* | 7.8* | 2 | 21*
OC(COCc1ccccc1)CN1CCc2ccccc2C1 (stereo unspecified) | 0 | 0 | 1 | -1 | -1 | -1 | x | x | x | x
CCC(=O)C1CCCN(C(=O)CCc2nnc(-c3ccc4c(c3)OCO4)o2)C1 (stereo unspecified) | 1 | 0 | 4 | 3 | 0 | 3 | x | x | x | x
CC(C)COC(=O)c1ccc(N2C(=O)c3ccccc3C2=O)cc1 | 1 | 0 | 4 | -2 | 0 | 0 | x | x | x | x
C/C(=N\Nc1ccc(C(=O)O)cc1)c1ccc(Br)cc1 | 5.1* | -3 | 19* | 3 | 1 | 12* | 16* | 5.3* | 2 | 14*
Clc1ccc(OCc2nc(-c3ccccn3)no2)c(Br)c1 | 6.7* | -1 | 6 | 6 | 0 | 6.8* | 18* | 8.1* | 2 | 10*
Oc1ccc(/C=N/N2CCN(c3ccccn3)CC2)cc1 | 0 | 2 | 6 | 2 | -1 | -1 | x | x | x | x
O=c1c2c(nc3cc(-c4ccc(F)cc4)[nH]n13)CCCC2 | 5.4* | -1 | 10 | 1 | 1 | 6.9* | 11* | 3.4* | 1 | 5
CC(=O)c1ccc(NC(=O)c2cccc(NC(=O)c3ccccc3)c2)cc1 | 0 | 0 | 1 | 3 | -2 | -2 | x | x | x | x
COc1ccccc1NS(=O)(=O)c1ccc(S(=O)(=O)N2CCOCC2)cc1 | -1 | 0 | -1 | -3 | -2 | -1 | x | x | x | x
N/C(=N\OC(=O)/C=C/c1ccc(Br)cc1)c1ccccn1 | 4.7* | 0 | 12* | 1 | 2.2* | 8.0* | 9.3* | 7.0* | 1 | 8.3*
Cc1ccc(N=C/C(C(=O)C(F)(F)F)=C(\O)c2ccco2)cc1Cl | 5.2* | 2 | 16* | 4 | 1.4* | 18* | 16* | 8.7* | 1 | 10*
Clc1ccc(-c2cn3c(n2)-c2ccccc2C3)cc1Cl | 5.9* | 2 | 20* | 0 | 2.0* | 17* | 9.2* | 6.4* | 2 | 15*
CC(=O)Nc1ccc(NC(=O)CSc2ncc(C(=O)Nc3ccccc3)c(=O)n2C)cc1 | 1 | 0 | 3 | 1 | 0 | 4 | x | x | x | x
COc1ccccc1NC(=O)COc1ccc(C(=O)NCC2CCCO2)cc1OC (stereo unspecified) | -1 | 0 | -3 | 0 | -1 | -1 | x | x | x | x
O=C1C2C3C=CC(C3=C(c3ccccc3)c3ccccc3)C2C(=O)N1CCO (stereo unspecified) | -1 | -1 | -2 | -1 | -2 | -1 | x | x | x | x
c1ccc(Nc2nc(-c3cccs3)cs2)nc1 | 4.6* | 1 | 12* | 2 | 2.6* | 15* | 13* | 5.1* | 2 | 19*
Clc1ccccc1OCc1nc(-c2ccccn2)no1 | 5.7* | 1 | 11* | 12* | 1 | 6.6* | 14* | 6.6* | 1 | 7.8* | SMARCA2 act conf=15*;GAL4-VP16 Luc=8.7*
CCCn1c(SCc2nc3ccccc3s2)n[nH]c1=O | 4.8* | 2 | 11* | 1 | 1.5* | 12* | 8.4* | 5.0* | 1 | 11*
O=C(OCc1nc2ccccc2s1)c1ccc([N+](=O)[O-])o1 | x | 0 | x | x | x | x | x | x | x | x
COc1ccc(NC(=O)c2c3c(nc4ccccc24)CCC3)cc1 | 0 | -1 | 0 | -2 | -2 | -2 | x | x | x | x
COc1ccc(/C=C/C(=O)NC(=S)Nc2ccccn2)cc1 | 2 | 3 | 9 | 2 | 0 | 5 | x | x | x | x
O=C(CCCN1C(=O)c2ccccc2C1=O)Nc1ccccn1 | 1 | 0 | 0 | 2 | -1 | -1 | x | x | x | x
CC1=NN(c2ccccc2)C(=O)C1C(=O)c1ccccc1 (stereo unspecified) | 1 | 1 | -2 | 0 | -1 | -1 | x | x | x | x
SMILES | DAX1 inh-1 | DAX1 inh-2 | hgDAF-12 ag | SMARCA2 activ | ssDAF-12 act | hcDAF12 agonist | DAX1 conf | SF1 mutant ctr | LXR ag | hcDAF12 conf | others
COc1ccc(C2=Nc3ccc(Br)cc3C(c3ccccc3)N2CC(=O)NN)cc1 (stereo unspecified) | 0 | -1 | -1 | -4 | 0 | -2 | x | x | x | x
O=C(Nc1ccc([N+](=O)[O-])cc1)C(=O)Nc1cccc(C(=O)O)c1 | 5.4* | -7 | 13* | 0 | 2.7* | 11* | 12* | 8.5* | 2 | 25*
CC(C)Oc1cccc(C(=O)Nc2ccc(Br)cc2F)c1 | 6.6* | 4.7* | 17* | 3 | 0 | 7.4* | 15* | 8.4* | 1 | 4
N/C(=N\OC(=O)/C=C/c1ccccc1Cl)c1ccccn1 | 6.2* | -3 | 8 | 3 | 0 | 7.0* | 18* | 6.1* | 2 | 8.5*
Nc1c(C(=O)NCc2ccccc2)c2nc3ccccc3nc2n1CCCN1CCOCC1 | -1 | 2 | -3 | 1 | -2 | 0 | x | x | x | x
CSc1ccc(/C=C/c2ccc3cccc(O)c3n2)cc1 | 5.0* | 0 | 34* | 4 | 3.2* | 22* | 16* | 7.1* | 2 | 11*
COc1cccc(NC(=O)Nc2nccc(C)n2)c1 | 5.0* | -2 | 13* | 5 | 0 | 8.1* | 13* | 5.3* | 1 | 4
COc1cccc(CC(=O)OCC(=O)N(C)CC(=O)Nc2ccc(F)cc2)c1 | 0 | 0 | 0 | -1 | -1 | 0 | x | x | x | x
